NCOA3 inh: SRC3 coactivator transcriptional activity inhibitors, primary screen, cell-based, luminescence. Nuclear receptor coactivator 3 (Homo sapiens), Q9Y6Q9. hit rate 0.17% among 360,000. HEK293 GAL4-SRC3 luciferase reporter. inhibition, % at 3.6 µM;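 active = inhibition above a per-campaign cutoff, the mean of all compounds plus 3 SD, cut at about 60% in these data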;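 also: 0% = DMSO-treated cells and 100% = gossypol-treated cells at 36 µM; higher means less SRC3-driven luciferase light from the GAL4 reporter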
NR2F2 inh: NR2F2 transcriptional activity inhibitors, primary screen, cell-based, luciferase reporter, HEK293T, luminescence; HEK293T NGFI-A luciferase reporter; AID 686940, 2013; hit rate 0.7% among 370,000; inhibition, % at 8.6 µM;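 active = inhibition above a per-plate cutoff, mean inhibition of test wells between control levels plus 3 SD, cut at about 38% in these data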;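 also: cells cotransfected with COUP-TFII expression vector driving the NGFI-A reporter; 0% = median of COUP-TF2 test wells and 100% = reporter-only cells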
LRH-1 inv ag: LRH-1 (NR5A2) inverse agonists, primary screen, cell-based, luminescence, HEK293T, StAR-luciferase reporter; LRH-1 transfected, 24 h; inhibition, % at 3.6 µM; hit rate 0.13% among 360,000; AID 602396, 2012;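 active = inhibition above the mean inhibition of all tested compounds plus 3 SD, cut at about 73% in these data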;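 also: 0% = DMSO wells and 100% = reporter-only cells lacking LRH-1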
NCOA2 inhibitor: inhibition of GAL4-SRC2 driven luciferase reporter, primary screen, SRC2 inhibitor project, cell-based, luminescence; inhibition, % at 9 µM; Nuclear receptor coactivator 2 (Homo sapiens), Q15596; hit rate 0.17% among 370,000; HEK293 GAL4-SRC2 luciferase reporter;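 active = inhibition above the mean inhibition of all tested compounds plus 3 SD, set per campaign, cut at about 52% in these data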;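 also: 0% = DMSO treated cells and 100% = cells given Gossypol at 36 µM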
GalR3 antagonist: GalR3 antagonists in HEK293 cells, primary screen, cell-based, fluorescence readout; Galanin receptor type 3 (Homo sapiens), O60755; HEK293 GalR3-CNG cAMP membrane potential fluorescence; galR3 body fused to GalR1 C-terminus; inhibition, % at 3 µM; hit rate 0.44% among 360,000; AID 651719, 2012;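 active = inhibition above the screen-wide average plus 3 SD, cut at about 13% in these data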;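 also: forskolin and galanin both at EC90 stimulate the cells; cAMP rise reported by CNG channel membrane potential dye signal; 0% = forskolin plus galanin with DMSO and 100% = forskolin alone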
Target sequence (O60755 1-299 limits assumed): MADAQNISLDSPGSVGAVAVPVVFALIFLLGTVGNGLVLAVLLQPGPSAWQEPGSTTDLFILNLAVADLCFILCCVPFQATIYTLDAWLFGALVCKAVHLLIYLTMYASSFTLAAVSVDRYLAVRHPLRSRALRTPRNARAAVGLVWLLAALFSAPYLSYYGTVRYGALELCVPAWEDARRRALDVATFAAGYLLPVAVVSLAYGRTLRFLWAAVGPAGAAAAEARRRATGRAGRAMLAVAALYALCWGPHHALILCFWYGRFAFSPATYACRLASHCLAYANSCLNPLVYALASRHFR
NCOA1 inh: SRC1 coactivator transcriptional activity inhibitors, primary screen, cell-based, luminescence; Nuclear receptor coactivator 1 (Homo sapiens), Q15788; HEK293 GAL4-SRC1 luciferase reporter; hit rate 0.12% among 360,000; inhibition, % at 3.6 µM;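 active = inhibition above the campaign mean plus 3 SD, with each screening campaign given its own cutoff, cut at about 60% in these data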;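 also: 0% = DMSO treated cells and 100% = gossypol at 36 µM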
GalR3 antag conf: GalR3 antagonist hit confirmation, cell-based, fluorescence, triplicate | shares compounds with GalR3 antagonist | HEK293 GalR3 CNG cAMP biosensor, membrane potential fluorescence; galR3 fused to GalR1 carboxy tail; challenged with forskolin and galanin at EC90 | inhibition, % at 3 µM | hit rate 59% among 1,600 | AID 652245, 2013;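 active = inhibition above the primary screen's cutoff, the mean inhibition of all screened compounds plus 3 SD, cut at about 13% in these data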;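 also: 0% = forskolin plus galanin and 100% = forskolin alone with DMSO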
HEK-CNG parental: nonspecific cAMP agonists in parental HEK-CNG cells, counter-screen for GalR3 antagonist project, cell-based, fluorescence, high throughput | shares compounds with GalR3 antagonist | HEK293-CNG parental cells, cAMP membrane potential fluorescence; normalised: DMSO wells 0%, forskolin wells 100% | activation, % at 3 µM | hit rate 10% among 1,600; in the data active = activation above about 1.3%
Active calls of the source: *; . = no result shown. Shown are actives, neighbours in structure and some others; about 1.1% of the full set was active somewhere.

SMILES	NCOA3 inh	NR2F2 inh	LRH-1 inv ag	NCOA2 inhibitor	GalR3 antagonist	NCOA1 inh	GalR3 antag conf	HEK-CNG parental
COc1ccc(OCC(=O)Nc2ccc3c(c2)nc(CCN2CCN(c4ccccn4)CC2)n3C)cc1	10	26	2	-13	-11	5	.	.
CCc1ccc(C(=O)Nc2ccc(OC)c(S(=O)(=O)N3CCOCC3)c2)cc1	25	15	-1	-19	-1	5	.	.
COC(=O)c1ccc(C2=NOC(C)(c3sc(-c4ccccc4)nc3C)C2)cc1 (stereo not drawn)	-37	-77	-3	5	.	6	32*	1.5*
CC(C)[C@H](NC(=O)[C@@H]1CCCN1)C(=O)N1CCC2CCN(S(=O)(=O)c3ccccc3)CC21 (stereo partly drawn)	.	7	.	15	.	.	.	.
CCC(NC(=O)c1ccc2c(ccn2Cc2cccc(-c3ccccc3C(=O)O)c2)c1)c1ccccc1 (stereo not drawn)	.	-19	.	-38	.	.	.	.
COc1ccc(-n2c(C)cc(C(=O)CSc3ccc(NC(C)=O)cc3)c2C)cc1	-13	-16	-7	-5	-1	-26	.	.
CC(C)c1ccc(/C=C/C(=O)NC(=S)Nc2ccc(CN3CCOCC3)cc2)cc1	21	-18	4	-3	46*	2	75*	22*
c1nc(N2CCOCC2)c2c3c(sc2n1)CCCC3	23	-4	6	12	-5	13	.	.
O=C(O)COc1ccc(/C=C/c2ccc3cccc([N+](=O)[O-])c3n2)cc1	12	-4	-23	8	16*	-2	21*	0
O=S(=O)(NCC1CN(S(=O)(=O)c2c(F)cccc2F)C1)c1ccc2c(c1)OCCO2	22	31	19	28	73*	25	103*	0
Cc1ccc(-n2c(SCC(=O)Nc3ccc(S(=O)(=O)Nc4nccs4)cc3)nnc2-c2cccs2)cc1	.	-10	.	-17	.	.	.	.
O=C(c1ccc([N+](=O)[O-])s1)N1CCN(c2ccccc2)CC1	13	17	17	-24	50*	9	-5	0
Nc1oc2ccccc2c1C(=O)Cc1ccccc1O[C@@H]1O[C@H](CO)[C@@H](O)[C@H](O)[C@H]1O	14	-15	12	-11	16*	6	9	0
CC1CC(C)CN(CCCNC(=O)c2cn(C)c3ccc(S(=O)(=O)N4CCCC4)cc3c2=O)C1 (stereo not drawn)	8	-13	4	-16	-1	-5	.	.
CCOc1ccc(Br)cc1S(=O)(=O)N1CCC(C(N)=O)CC1	2	2	-3	2	18*	-4	-2	0
CC(=O)OCC(=O)Nc1ccc(Cl)cc1Cl	13	-8	1	6	19*	-1	0	0
Fc1cccc(CNC2CCC23CCC(c2ccccc2)CC3)c1 (stereo not drawn)	.	-7	.	.	.	.	.	.
CC1C(=O)N(Cc2cccc(F)c2)c2ccccc2N1C(=O)c1ccccc1 (stereo not drawn)	-1	-16	-9	-8	-9	-11	.	.
Cc1cc(N=Cc2c(O)n(-c3ccc(C)c(C)c3)c(=O)c3ccccc23)no1	.	12	.	-10	0	.	.	.
N#Cc1ccccc1COC(=O)c1cc(S(=O)(=O)N2CCOCC2)ccc1F	-4	-4	-1	-6	0	-29	.	.
CCOC(=O)C1(CCOc2ccccc2)CCN(Cc2ccc(OC)c(COC)c2)CC1	25	24	18	13	13*	12	64*	3.5*
CCC1(CC)C(=O)C2=C3C1[C@H](C(=O)OC)CC(C(=O)OC)C[C@H]3n1c(=O)n(-c3ccccc3)c(=O)n1[C@H]2C (stereo partly drawn)	.	-13	.	-9	-4	.	.	.
COC(=O)CCn1nnc(-c2cccs2)n1	3	2	6	-4	-4	-30	.	.
COCOc1cc(O)c(C(=O)/C=C/c2ccccc2)c(OCOC)c1	21	18	-7	4	22*	5	20*	0
CC(C)NCC(O)c1cc(O)cc(O)c1 (stereo not drawn)	-38	3	-4	-36	78*	-8	22*	6.4*
SMILES	NCOA3 inh	NR2F2 inh	LRH-1 inv ag	NCOA2 inhibitor	GalR3 antagonist	NCOA1 inh	GalR3 antag conf	HEK-CNG parental
CCc1nc2ccc(C(=O)NCCCn3ccnc3)cn2c1N(C)Cc1nccs1	16	-5	4	1	4	-6	.	.
CC(C)c1nc(SCC(=O)N2CCCCCC2)c2c(=O)n(C)c(=O)n(C)c2n1	12	-24	-2	-29	-3	3	.	.
COc1ccc(C2=NN(C(=O)c3cccs3)C(O)(C(F)(F)F)C2)cc1 (stereo not drawn)	-15	0	-2	-27	88*	-35	94*	1
Cc1cc(=S)c2cccc(C)c2[nH]1	.	14	.	-22	21*	.	30*	0
O=C(NCc1ccc(C(=O)N2CCOCC2)cc1)c1cccc(Br)c1	.	-1	.	5	.	.	.	.
Cc1occc1C(=O)N/N=C/c1c(O)ccc2ccccc12	-22	-61	-55	11	-10	-22	.	.
CN1CCN(c2ccc(CNS(=O)(=O)c3ccccc3)cc2)CC1	5	21	6	-3	2	2	.	.
O=C(Cc1ccccc1)Nc1ccc(C(=O)NCC2COc3ccccc3O2)cc1 (stereo not drawn)	-19	-6	34	-8	-11	8	.	.
CCCCC(=O)N/N=C/c1ccc(N2CCOCC2)c([N+](=O)[O-])c1	3	-10	13	-29	14*	-3	11	0
CC(C)NC(=O)NC(=O)COC(=O)Cc1c(F)cccc1Cl	-4	2	-5	-1	25*	3	14*	0
COc1cccc(CN2CC(C(=O)NCCc3cn4cccnc4n3)CCC2=O)c1 (stereo not drawn)	-20	-1	1	13	-6	6	.	.
COc1ccc(C[C@H]2CN3C(=NC[C@@H]3C)N2CCNC(=O)CCC2CCCCC2)cc1	-6	-1	-4	-46	2	-31	.	.
CCOC(=O)c1ccc(Oc2cn[nH]c2-c2ccc(O)cc2O)cc1	-6	17	4	13	17*	-3	9	4.4*
COc1ccc(C2=NS(=O)(=O)N(C)C(C(=O)N(C)Cc3ccccc3)=C2)cc1OC	5	2	17	-16	15*	-3	22*	-1
NNC(=O)COc1ccc(F)cc1	-9	-1	4	-6	0	-16	.	.
